Data taken from PubChem BioAssay AID1159580 (chemical genetic matrix, 2015).
About 2,000 (36%) of roughly 5,500 compounds were called active. About 18% were inconclusive and are not listed. Cut-off read from the data, not from the text of the source: active = normalized growth mostly below about 0.91 (no sharp cut-off); inconclusive = no clear call, values can overlap the other calls; inactive = mostly above about 0.92. Some of the results follow.

Assay: chemical genetic growth profiling, strain panel (AID 1159580);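 note: tested at 20 µM; growth read once vehicle control cultures reached saturation at 30 °C; 1 = growth at the plate median or of vehicle wells; lower values mean less growth of the strain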
Details: S. cerevisiae deletion strains, growth OD
[1] = locus YGR078C, strain PAC10, active compounds read low
[2] = locus YMR263W, strain SAP30, active compounds read low
[3] = locus YNL128W, strain TEP1, active compounds read low
[4] = locus YPL055C, strain LGE1, active compounds read low
[5] = locus YPL241C, strain CIN2, active compounds read low

Measured: normalized growth

N#CC(C#N)=CNc1cccc(N)n1
inactive: locus YAL013W, strain DEP1, active compounds read low 0.995 | locus YBR229C, strain ROT2, active compounds read low 1.01 | locus YCL061C, strain MRC1, active compounds read low 1.04 | locus YDL101C, strain DUN1, active compounds read low 1.05 | locus YDL134C, strain PPH21, active compounds read low 1.01 | locus YDR150W, strain NUM1, active compounds read low 1.07 | locus YEL061C, strain CIN8, active compounds read low 1 | [1] 1.02 | locus YGR229C, strain SMI1, active compounds read low 1.02 | locus YHR030C, strain SLT2, active compounds read low 1.05 | locus YHR087W, strain rtc3, active compounds read low 0.968 | locus YJR043C, strain POL32, active compounds read low 1.03 | locus YJR075W, strain HOC1, active compounds read low 1.05 | locus YLR039C, strain RIC1, active compounds read low 1.05 | locus YLR058C, strain SHM2 (second series), active compounds read low 0.992 | locus YLR085C, strain ARP6, active compounds read low 1.03 | locus YLR262C, strain YPT6, active compounds read low 1 | locus YML094W, strain GIM5, active compounds read low 0.991 | locus YMR219W, strain ESC1, active compounds read low 1 | [2] 1.05 | [3] 1 | locus YNL153C, strain GIM3, active compounds read low 1.02 | locus YNL298W, strain CLA4 (second series), active compounds read low 1.01 | locus YNL322C, strain KRE1, active compounds read low 1.01 | locus YNR030W, strain Alg12, active compounds read low 1 | [4] 0.996 | [5] 1 | locus YPR135W, strain CTF4, active compounds read low 1.07

CC(N)C1CCC(C(=O)Nc2ccncc2)CC1 (configuration not stated)
inactive: locus YAL040C, strain CLN3, active compounds read low 0.989 | locus YCL061C, strain MRC1 (second series), active compounds read low 1 | locus YDR363W, strain ESC2, active compounds read low 0.985 | locus YER002W, strain NOP16, active compounds read low 0.987 | [1] 1.02 | [2] 1 | locus YMR307W, strain GAS1, active compounds read low 1.02 | [3] 1.01 | locus YNL175C, strain NOP13, active compounds read low 0.992 | locus YNL197C, strain WHI3, active compounds read low 0.99 | locus YNL224C, strain SQS1, active compounds read low 0.993 | locus YOR083W, strain WHI5 (second series), active compounds read low 1.05 | [4] 0.987 | [5] 0.996
